# Results taken from the emibetuzumab library of Makowski et al. (2022).
# The other results are listed elsewhere or left out. The true hit rate is not given.
# B1: VH:VL chains; a variant is named by its letters at X, in order (parent)
# chain 1: QVQLVQSGAEVKKPGASVKVSCKASGYTFTDYXMHWVRQAPGQGLEWMGXVNPNXXXTTYNQKFEGRVTMTTDTSTSTAYMELRSLRSDDTAVYYCARXNXLDXWGQGTTVTVSS
# chain 2: DIQMTQSPSSLSASVGDRVTITCSVSSSVSSIYLHWYQQKPGKAPKLLIYSTSNLASGVPSRFSGSGSGTDFTLTISSLQPEDFATYYCQVYSGYPLTFGGGTKVEIK
# Variants of: B1
# Test: yeast display scFab, FACS + sequencing
# Settings: with MET
# Summary of the method: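 Antigen binding was called positive for sequences present in both antigen-positive samples and negative for those present only in the input. These calls came from deep sequencing, in two replicates, of round-3 sorted and input populations from a heavy-chain CDR mutant scFab yeast surface library. The library was first enriched twice magnetically on HGFR-Fc-coated Protein A beads and then by FACS, gating the top 50% antigen-positive cells after 3 h labelling at room temperature with 1 nM HGFR-Fc plus anti-Myc in PBSB with 1% milk.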
row,Variant,antigen binding call
1,VTGGDSWF,no binding
2,AGTRSFGY,no binding
3,FRATSAVD,no binding
4,FTEEGAVD,no binding
5,FRAGGAVD,binds
6,FRAGGSVD,binds
7,VKAGDSGA,no binding
8,VTTKSSVA,no binding
9,VKEGGDVA,no binding
10,YKARGSGS,binds
11,YKAGGSAS,binds
12,SKTKSSAS,no binding
13,VKKTGSGA,no binding
14,DKAGGDGS,no binding
15,VKARGSVA,binds
16,VKARGSGA,binds
17,VAGGDDGF,no binding
18,SKTKSDGV,no binding
19,YEARNAGA,no binding
20,YTERAAWA,no binding
21,YKARGSGA,binds
22,VKERGAVA,no binding
23,YKARGAGA,binds
24,VKEGGSSA,no binding

row,Variant,antigen binding call
1,VKARGSLA,binds
2,YMAEGSGA,no binding
3,YKARGAWA,binds
4,SAAGSVWY,no binding
5,VKEGGDGA,no binding
6,DEAGDAVV,no binding
7,SAGRGFGF,no binding
8,SRGRGAGF,binds
9,SRGRGAWF,binds
10,VKRGSSSD,binds
11,AKGKASSD,no binding
12,AKAADSSD,no binding
13,YARADSSD,no binding
14,YKRGSSSD,binds
15,AKTGDSSD,no binding
16,YKAGDSSD,binds
17,YKRKSASD,binds
18,YKAGGYSD,no binding
19,VAEKGDVF,no binding
20,VTGEDDWV,no binding
21,DREGDDAV,no binding
22,SEARSDSF,no binding
23,AKAGGASD,no binding
24,YKRRDASD,no binding

row,Variant,antigen binding call
1,YKRGSASD,binds
2,DTTGSDAV,no binding
3,VAGTDDWV,no binding
4,YRAGGFVV,binds
5,YRATDFVV,no binding
6,YRRRGFVV,binds
7,YRRRGFAV,binds
8,YRRGGFVV,binds
9,YTATGFAV,no binding
10,ATAGSASD,no binding
11,DRGGDDWV,no binding
12,STGTSDLY,no binding
13,AATTDSGD,no binding
14,SAREGDAV,no binding
15,YTRGADLA,no binding
16,YTRGASSS,binds
17,YRRGASSS,binds
18,YTRGADGS,no binding
19,AETKGSLA,no binding
20,SAAGGAAV chain 1 L45S,no binding
21,DAEEDAGY,no binding
22,FKTKSAGD,no binding
23,FAARSYGD,no binding
24,VKKEDAGD,no binding

row,Variant,antigen binding call
1,FGRRTYGD,binds
2,FKRGDAGD,binds
3,FRRGDALD,binds
4,FRRGDAGD,binds
5,FGRGTSGD,no binding
6,FTGEAAGD,no binding
7,STAEDDWV,no binding
8,VTAGDDAV,no binding
9,AARADDVA,no binding
10,YRTRGASD,binds
11,VTTGGAVD,no binding
12,VTTRGAVA,no binding
13,YRTRGAVD,binds
14,VRTRGAVD,binds
15,YKTRGAGD chain 1 Q43R,binds
16,DTTKGDGS,no binding
17,VEKGGDGV,no binding
18,DATRGAGD,no binding
19,YRTRGAGD,binds
20,SKAKGAWS,binds
21,SKRETAWS,binds
22,FEARDYWD,binds
23,SEARSDWD,no binding
24,SETKGDWD,no binding

row,Variant,antigen binding call
1,SKAKGAWD,binds
2,DKAKGDGS,no binding
3,SKAGDAWD,no binding
4,FEETDAGD,no binding
5,DATGNVWS,no binding
6,YATTSFSF,no binding
7,SKAKGSSD,binds
8,SKTRGAWD,binds
9,FKAKGAWD,binds
10,SKTKSDVD,no binding
11,SKERGDVD,no binding
12,SKRKSSSD,no binding
13,FGTKGAWD,no binding
14,FGEEDFSS chain 1 W105R,no binding
15,VGGTSDVV,no binding
16,VEEEGSGV,no binding
17,VTGEDSLD,no binding
18,VRTGDSAY,binds
19,VEAGDSLD,no binding
20,DRTGDDVY,no binding
21,VRGKDSLD,binds
22,VEETSSLD,no binding
23,VRAGDDVD,no binding
24,VRAGDSLD,binds

row,Variant,antigen binding call
1,VRTKAVAY,no binding
2,VRAGSSLD,binds
3,VTGTSSLD,no binding
4,VTTKSYLV,no binding
5,DAARGDGV,no binding
6,VRKGGSLD,binds
7,VAGTGSLD,no binding
8,VRTGDDGV,no binding
9,VKTGGSLD,no binding
10,VRAGSSWD,binds
11,VRTGDSLD,binds
12,AETKGFAV,no binding
13,VKGASDVA,no binding
14,YRGRASGA,binds
15,YGGRAAGA,no binding
16,YRAAGSGA,binds
17,YEGGTSGA,no binding
18,YRGGASGA,binds
19,VRAGADVA,no binding
20,YTGTSSGA,no binding
21,YRAGAAVA,binds
22,VEEEGDAV,no binding
23,YRAGSSGA,binds
24,YRGANSGA,no binding

row,Variant,antigen binding call
1,YRARSSGA,binds
2,DRAGDAGA,no binding
3,YRARSAGA,binds
4,YRAGASLA,binds
5,DRAGDSGA,no binding
6,SREAASLA,no binding
7,DEGGDAGD,no binding
8,VAEKGDAA,no binding
9,VEKGGDWD,no binding
10,FKGEGDVY,no binding
11,VKTGGDVA,no binding
12,YRAGASGA,binds
13,YRKGSAAA,binds
14,DAKEGAAA,no binding
15,YRKEAAAA,binds
16,YRKEGAAA,binds
17,VAEAAVGD,no binding
18,AETKGDWV,no binding
19,VEGTSAVY,no binding
20,VKKEDDVV,no binding
21,VRGGGAWV,binds
22,VRAGGAWV,binds
23,VRAGGDWV,no binding
24,VRGTGAVY,no binding

row,Variant,antigen binding call
1,VEGGGFAY,no binding
2,VAGGGAAV,no binding
3,VRGAGAWV,no binding
4,VRGGGAAY,binds
5,VRGGGAAV,binds
6,VREGAAAV,no binding
7,DTTGSAVV,no binding
8,FTGTSDLY,no binding
9,FRGRGAWS,binds
10,FRGRDYGS,no binding
11,FEATASWS,no binding
12,FRGRDSWS,binds
13,FRGRGSVS,binds
14,FRGRDFGS,no binding
15,FRGRGSWS,binds
16,AGGGNDGA,no binding
17,VTGGDDWY,no binding
18,AARADAVV,no binding
19,FRGRGFLS,no binding
20,FRGRGAGS,binds
21,FRGRGAAS,binds
22,FRGRGSLS,binds
23,FRGRGDLS,no binding
24,FRGRGALS,binds

row,Variant,antigen binding call
1,SGKKSSGV,no binding
2,VEGTSAVF,no binding
3,FRGRASLS,binds
4,DRERGDGY,no binding
5,YRRRGDGY,binds
6,YRRRGAGY,binds
7,YRRRGFGY,binds
8,YRRRGVGY,binds
9,YAAKSDGY,no binding
10,FAAAGFVA,no binding
11,VKREAVGV,no binding
12,YRRRGSGY,binds
13,YRRRGFGS,binds
14,SRTRGFGS,no binding
15,YAREAALS,no binding
16,YRTGAALS,binds
17,VREGDYLS,no binding
18,VRTRGALS,binds
19,YRTRGALS,binds
20,DREEGAGS,no binding
